# Screening data (PubChem BioAssay)
# Compounds with a hit are over-represented: about 21% of the library has one in this group of screens.
# CHX counter = affects cycloheximide protein synthesis inhibition readout, counter-screen; cell reporter, cycloheximide protein synthesis inhibition counterscreen; max response, %; 300,000 tested, 12% active; AID 2314; in the data active = max response mostly above about 13%, no sharp cut-off; inactive = mostly below about 14%; note: read at 38.3 µM for the half of the compounds with a filed dose; 0% is about no effect
# Pf growth 96h = P. falciparum growth inhibition at 96 hours; P. falciparum luciferase reporter growth, 96 h; Potency, µM (titrated, usually from 28.7 µM), without a hit: top-dose activity change, negative = inhibition, usual class: inhibitors; 320,000 tested, 6.9% active; AID 504834; note: potency is the fitted concentration of half-maximal effect; % is set by controls: 0 for no effect and ±100 for the full control effect
#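 Two parasite generations (96 h, 37 C, 5% CO2) of compound exposure in infected erythrocytes (0.05% parasitemia, 2% hematocrit). Luciferase-reporter P. falciparum; decreased luminescence indicates inhibited growth, aimed at apicoplast-acting delayed death.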
# HCV inh = inhibitors of hepatitis C virus infection. AID 651820. 340,000 tested, 3.4% active. Potency, µM (doses to about 41.8 µM), inactives show top-dose activity change, negative = inhibition, actives largely listed as inhibitors. Huh7.5.1 HCVcc-Cre infection, luciferase reporter, 44 h; note: potency is the fitted concentration of half-maximal effect; % is set by controls: 0 for no effect and ±100 for the full control effect
#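 Seed cells (1,000/well) for 4 h; treat with compound and infect with HCVcc-Cre, moi about 0.5. Incubate 44 h, then detect luciferase activity.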
# Shiga toxin inh = inhibitors of Shiga toxin in Vero cells | inhibition, % at 38.7 µM | 290,000 tested, 9.2% active | Vero cells, Shiga toxin protein synthesis inhibition reporter; in the data active = inhibition mostly above about 28%, no sharp cut-off; inactive = mostly below about 43%; note: 0% is about no effect
# Pf growth 48h = P. falciparum growth inhibition at 48 hours (one generation). P. falciparum luciferase growth in erythrocytes, 48 h. 310,000 tested, 5.9% active. Potency, µM (series often up to 28.7 µM), inactives show at the top dose activity change, negative = inhibition, actives largely listed as inhibitors. AID 504832; note: potency is the fitted concentration of half-maximal effect; % is set by controls: 0 for no effect and ±100 for the full control effect
#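 Luminescence readout; reporter = integrated firefly luciferase in P. falciparum. RBC culture at 2% hematocrit, 0.1% parasitemia final, 37 C/5% CO2; decreased signal taken as growth inhibition.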
# HCMV inh = inhibitors of human cytomegalovirus | 410,000 tested, 4.5% active | HFF cells, HCMV-luciferase reporter, 72 h; hits give low values | AID 1259415 | activity change, negative = inhibition, % at 57.5 µM; in the data active = activity change below about -60%; inconclusive = no clear call, values can overlap the other calls; inactive = above about -39%; note: % is set by controls: 0 for no effect and ±100 for the full control effect
#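 Human foreskin fibroblasts infected with luciferase-reporter HCMV at MOI 1 PFU/cell, compounds at two doses. Luciferase measured 72 h post infection; normalized to buffer-only basal and Salinomycin (10uM) controls.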
# Numbers without * were called inactive; ? = inconclusive; nt = no result shown; + = active, no number; [ ] = another dose, or the depositor's remark. Unless noted, calls come from the whole dose curve; as a rule, active = well fitted inhibition curve with a large enough effect; inconclusive = small, poorly fitted or top-dose-only effect, or another doubt; inactive = no such curve, though single readings can be large or run the other way.
SMILES,CHX counter,Pf growth 96h,HCV inh,Shiga toxin inh,Pf growth 48h,HCMV inh
O=[N+]([O-])c1ccc(-c2cn3nc(-c4ccccc4)c(-c4ccccc4)nc3n2)cc1,-3,21%,-2%,-11,2%,-15
COc1cccc(N2CCN(c3nc(-c4ccccc4C)cc(=O)[nH]3)CC2)c1,1,?,?,8,?,-98*
FC(F)Oc1ccc(-n2cc(-c3ccc(Cl)cc3)[n+]3c2CCCCC3)cc1,-1,?,-5%,-12,1.5µM*,-17
COc1cc2c(cc1OC)C1Cc3ccc(OC)c(OC)c3CN1CC2 (centres undefined),-6,?,?,-10,1.3µM*,41
Cc1cccc(NC(=O)c2cc(-c3ccco3)nc3ccccc23)n1,16*,20%,-13%,95*,-16%,63
Nc1ccc2nn(-c3ccccc3)nc2c1,53*,4%,-14%,97*,102%,88
CCS(=O)(=O)N1Cc2ccccc2CC1C(=O)Nc1cccc(C)c1 (centres undefined),37*,45%,2%,120*,53%,83
c1cc2cc(-c3c(-c4ccc5c(c4)OCO5)noc3-c3ccsc3)ccc2[nH]1,39*,-98%,?,50*,91%,33
CCCS(=O)(=O)N1CCCC(C(=O)NCCN(CC)c2ccccc2)C1 (centres undefined),-5,13µM*,-8%,17,?,-38
O=C(NCc1ccccc1)c1ccc(NC(=O)C2CCCCC2)cc1,nt,nt,5%,nt,nt,-4
CC(Sc1nc2cc(Cl)ccc2s1)C(=O)Nc1cccc(S(=O)(=O)N2CCOCC2)c1 (centres undefined),-3,13µM*,?,17,-22%,-27
Cc1ccc(S(=O)(=O)N2CCCC2CNC(=O)c2ccc3c(c2)OCO3)cc1 (centres undefined),nt,15µM*,?,nt,?,8
CCN(CC)S(=O)(=O)c1ccc(N2CCc3cc(OC)c(OC)cc3C2)nc1,0,?,?,-4,?,-16
CCn1cc(C(=O)O)c(=O)c2cnc(N3CCN(C(=S)Nc4ccc(F)cc4)CC3)nc21,6,0.93µM*,21%,2,?,-39
CCCCN(CCCC)Cc1ccc(C(=O)NNC(=O)Nc2ccc(F)cc2)o1,7,-26%,-11%,-13,-5%,16
CCOC(=O)N/N=C\c1cccc(OC)c1,42*,53%,7%,72*,?,-13
COc1ccccc1N1CCN(C(=O)C2CCN(S(=O)(=O)c3ccccc3)CC2)CC1,1,?,12%,-11,?,-2
O=C(CSc1ncn[nH]1)Nc1ccc([N+](=O)[O-])cc1Br,5,-8%,-22%,9,13%,-65*
O=C(CN1CCCCC1)Nc1ccc(NC(=O)c2ccccc2Cl)cc1Cl,-1,15µM*,?,7,-9%,-37
OCC[C@@H]1C[C@H](O)[C@@H](O)[C@@]2(CCCc3ccccc3O2)O1,-4,18%,9%,-3,16%,0
O=C(CSc1nccn1Cc1ccccc1)NCc1ccco1,nt,nt,nt,nt,nt,46
O=c1oc2ccc(Br)cc2cc1-c1csc(-c2ccccc2)n1,nt,nt,nt,nt,nt,2
Oc1ccccc1N=N/C(=N/Nc1ccccc1O)c1ccccc1,nt,8.3µM*,4%[8.37 µM],nt,4.1µM*,30
CCCCN(CC)c1nc(C)nc2c1c(C)c(C)n2-c1c(C)cc(C)cc1C,5,nt,nt,5,nt,nt
CCN(CC)c1ccc(CN(C(=O)Cc2coc3ccc(C)cc23)C2CCS(=O)(=O)C2)cc1 (centres undefined),nt,nt,nt,nt,nt,10
SMILES,CHX counter,Pf growth 96h,HCV inh,Shiga toxin inh,Pf growth 48h,HCMV inh
Cc1ccc(COC(=O)c2ccc3ccccc3n2)cc1,14,10%,4%,67,6%,9
Cc1ccccc1C(=O)Nc1ccc2c(c1)CCCN2C(=O)c1cccs1,10,?,?,11,-22%,+
O=C(C1CCC1)N1CCc2cc(S(=O)(=O)NCc3ccco3)ccc21,35*,-24%,1%,49,-4%,-3
O=C(Cn1c(=O)n(Cc2nc(-c3ccccc3)no2)c(=O)c2ccccc21)Nc1cccc(Cl)c1,nt,nt,nt,nt,nt,-3
O=C(NC1CCCCC1)[C@H](CSCc1ccccc1)N1Cc2ccccc2C1=O,5,?,-14%,22,?,-60*
O=C(COc1cccc(Br)c1)N/N=C1\CCCc2ccccc21,-4,28%,?,13,40%,24
CC(=O)c1ccc(OCC(=O)OCc2cc(-c3ccco3)on2)cc1,nt,-6%,0%,nt,-11%,-3
CCC(CC)COC(=O)C(C#N)c1nc2ccccc2nc1N1CCN(CC)CC1 (centres undefined),1,46%,?,-30,10µM*,-8
COc1ccc(CN(C)CC(=O)Nc2ccccc2-c2ccccc2)c(OC)c1,11,?,?,-2,10µM*,-26
COc1ccc(NC(=O)CN2CCN(CC(=O)Nc3ccccc3F)CC2)c(OC)c1,0,1%,-14%,-9,-7%,19
CCSc1nsc(NC(=O)Nc2ccccc2F)n1,33*,?,?,30*,66%,16
C=CCn1c(SCc2csc(C)n2)nc2sc3c(c2c1=O)CCC(C)C3 (centres undefined),-2,?,?,17,12µM*,19
CC(C)(C)C(=O)NNC(=O)C1CC1(c1ccccc1)c1ccccc1 (centres undefined),-3,-12%,11%,10,nt,-7
COc1ccc(Nc2cc(C)c3ccc(O)cc3n2)cc1,46*,?,?,52*,0.37µM*,-40
